Records with an inconclusive call do not appear. A call without a number means that no potency is given here. Activity calls are given as the source filed them. Calls come from the whole dose curve; as a rule, active = well fitted inhibition curve with a large enough effect; inconclusive = small, poorly fitted or top-dose-only effect, or effect the other way; inactive = flat fitted curve, though single readings scatter.
The compounds below were run against Ubiquitin carboxyl-terminal hydrolase 2 (Homo sapiens) (UniProt O75604) (assay: Confirmation Assay for Inhibitors of Ubiquitin-specific Protease USP2a Using CHOP2 as the Reporter). Conditions: USP2 core, Ub-CHOP2 coupled reporter fluorescence; series mostly up to 38.3 µM.
Ubiquitin carboxyl-terminal hydrolase 2 (Homo sapiens), sequence (O75604 whole entry, looked up): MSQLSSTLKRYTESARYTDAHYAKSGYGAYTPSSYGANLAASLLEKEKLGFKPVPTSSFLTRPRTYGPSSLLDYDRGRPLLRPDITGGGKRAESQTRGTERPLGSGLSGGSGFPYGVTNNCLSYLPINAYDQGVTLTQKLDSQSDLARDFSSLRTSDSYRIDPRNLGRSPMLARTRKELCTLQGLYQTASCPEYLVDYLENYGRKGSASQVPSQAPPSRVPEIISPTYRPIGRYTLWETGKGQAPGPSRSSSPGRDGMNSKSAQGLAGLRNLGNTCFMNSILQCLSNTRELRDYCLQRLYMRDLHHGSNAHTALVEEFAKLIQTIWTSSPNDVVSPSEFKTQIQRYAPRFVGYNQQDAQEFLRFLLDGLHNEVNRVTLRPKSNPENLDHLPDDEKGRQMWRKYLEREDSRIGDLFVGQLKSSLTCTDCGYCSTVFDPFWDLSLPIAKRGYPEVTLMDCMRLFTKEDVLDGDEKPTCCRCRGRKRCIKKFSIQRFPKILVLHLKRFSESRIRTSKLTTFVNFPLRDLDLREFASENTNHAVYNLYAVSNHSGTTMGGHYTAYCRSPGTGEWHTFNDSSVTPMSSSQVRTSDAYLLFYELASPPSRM
Excerpt: NIH Molecular Libraries Probe Centers Network [MLPCN] NIH Chemical Genomics Center [NCGC] MLSCN Grant: XO1-MH079852-01 PI Name: Nicholson, Ben. Progenra Inc, Malvern, PA NCGC Assay Overview: Homeostasis of cellular proteins is maintained through a combination of synthesis and degradation. The pathway that accounts for the majority of protein degradation is the ubiquitin-proteasomal pathway. Ubiquitin (Ub) is highly conserved in all cells and the generation of a multi-Ub chain typically targets proteins for degradation by the proteasome. However, ubiquitination is highly reversible and dynamic. Deubiquitination, the reverse process, is catalyzed through the action of enzymes referred to as isopeptidases or deubiquitinating enzymes (DUBs). This group of enzymes is collectively responsible for maintaining adequate pools of free ubiquitin and regulating the ubiquitination status of cellular proteins. The class of DUBs referred to as the ubiquitin-specific proteases (USP) family functions endoproteolytically to cleave Ub chains from a wide range of protein substrates. USP2a deubiquitinates fatty acid synthase (FASN) which has recently been identified as an emerging oncology target. To identify inhibitors of USP2a a cell-free assay was employed. […] The reporter enzyme chosen is an […] called CHOP2, which is activated when the Ub is cleaved by USP2. The free and now activated reporter can subsequently act on its reporter substrate. Thus, this coupled assay gives a fluorescent read-out at excitation/emission wavelengths of 485/531. The assay was developed by Progenra, Inc. and has been licensed for sale by LifeSensors, Inc. as Ub-CHOP2-Reporter-Kit (#PR1101).
NCGC Assay Protocol Summary: The assay buffer, prepared fresh at the day of the assay, contains 20mM Tris-HCl pH 8.0, 2mM CaCl2, 2mM beta-Mercaptoethanol, 0.05% CHAPS. 3ul of 20nM (10nM final) USP2 core, which is stored on ice, is dispensed into a medium-binding black solid Kalypsys 1,536 well plate using the Kalypsys dispenser. The assay plate is then pinned with 23nL compound with the Kalypsys pintool in columns 5-48. The controls are pinned as follows: column 1 two-fold dilutions of 2M NEM in duplicate; column 2 2M NEM (final concentration 38.2mM); column 3&4 DMSO. The assay plate is incubated at RT for 30min. Subsequently, 1.5uL of 100nM (25nM final) Ub-CHOP2 and 1.5uL of 100nM (25nM final) Reporter Substrate (both stored on ice and protected from light) were dispensed into the plate using the Kalypsys dispenser. Plates were read after 60min RT incubation on a ViewLux (Perkin Elmer) plate reader using the following wavelengths Ex 485nm /Em 531nm. Data were normalized to the to AC100 inhibition (NEM). Concentration-response curves were fitted to the normalized data and the concentration-response curves were then classified based on curve quality (r2), response magnitude and degree of measured activity. The time zero reading was used to flag fluorescence artifacts. Keywords: ubiquitination, deubiquitination, proteases, profluorescent, MLSMR, MLPCN, NIH Roadmap, qHTS, NCGC
For `COc1ccc(-c2nc(C#N)c(NCC3CCCO3)o2)cc1OC` (stereo not given), the Potency was “inactive”.
`O=C(Cc1ccc(S(=O)(=O)N2CCOCC2)s1)Nc1nc2c(s1)CCCC2` was tested, and the Potency was 14.7 µM (active).
`Cc1ccccc1NC(=O)CSc1nnc(-c2ccco2)c(-c2ccco2)n1` was tested, and the Potency was “inactive”.
With `CC1CCCCN1CCNC(=O)c1cnn2ccccc12` (stereo not given) the Potency was “inactive”.
`CCOc1ccc2[nH]c(=O)c(CN(Cc3nnnn3Cc3ccco3)C3CCCCC3)cc2c1` was tested, and the Potency was “inactive”.
`NS(=O)(=O)c1ccc(NC(=O)CN2CCCCC2)cc1` was tested, and the Potency was “inactive”.
With `Cc1ccc(C(=O)O/N=C/c2c(C(F)(F)F)nn(C)c2Sc2ccc(Cl)cc2)cc1` the Potency was “inactive”.
`O=[N+]([O-])c1c(NCCO)cc(N2CCN(Cc3ccc4c(c3)OCO4)CC2)c2nonc12` was tested, and the Potency was “inactive”.
With `O=C1Nc2ccccc2SC(c2ccccc2)C1O` (stereo not given) the Potency was 13.1 µM (active).
With `Cc1noc(NS(=O)(=O)c2ccc(N3CC(O)=C(c4ccccc4)C3=N)cc2)c1C` the Potency was “inactive”.
In the case of `O=C(N/N=C/c1ccc(-c2ccc(S(=O)(=O)Nc3ncccn3)cc2)o1)c1cc2ccccc2cc1O`, the Potency is reported as 9.27 µM (active).
`O=C(O)CC(C(=O)O)N1C(=O)/C(=C/C=C/c2ccco2)SC1=S` (stereo not given) was tested, and the Potency was 4.14 µM (active).
With `CCN1C(=O)C(NC(C)=O)c2cc(OC)ccc21` (stereo not given) the Potency was “inactive”.
For `CCOc1ccc(NC(=O)c2cccc(-n3cnnn3)c2)cc1`, the Potency was “inactive”.
For `CC(C)CC(=O)NC(=S)Nc1nc(-c2ccc(Cl)cc2)cs1`, the Potency was “inactive”.
In the case of `C=C(CCC(=O)c1ccccc1)C(=O)c1ccccc1`, the Potency is reported as “inactive”.
`COC(=O)[C@@]12CCCCN1[C@H](c1ccc(-c3ccc(Cl)c(Cl)c3)cc1)[C@H]1C(=O)N(C)C(=O)[C@H]12` was tested, and the Potency was “inactive”.
`COc1ccc(-n2c(=S)[nH]c3cc(C(=O)NCc4ccc(F)cc4)ccc3c2=O)c(OC)c1` was tested, and the Potency was “inactive”.
`Cc1ccc(C)c(S(=O)(=O)c2c(N)n(/N=C/c3ccco3)c3nc4ccccc4nc23)c1` was tested, and the Potency was “inactive”.
With `O=C(Nc1nc(-c2ccco2)c(-c2ccco2)s1)C1CC(=O)N(c2ccc3c(c2)OCCO3)C1` (stereo not given) the Potency was 10.4 µM (active).
In the case of `CCOc1cc(/C=C/c2nc3cc(C)c(C)cc3s2)ccc1OCC(=O)N1CCOCC1`, the Potency is reported as “inactive”.
For `CCC(C(=O)Nc1nnc(-c2ccco2)s1)c1ccccc1` (stereo not given), the Potency was “inactive”.
With `C/C(Cn1nnc2ccccc21)=N\OC(=O)c1ccccc1C` the Potency was “inactive”.
`C[C@H](CO)N1C[C@H](C)[C@@H](CN(C)S(=O)(=O)c2cn(C)cn2)Oc2ccc(NC(=O)Cn3cnnn3)cc2C1=O` was tested, and the Potency was “inactive”.
`CNC(=O)NC(=O)CSc1ccc(NC(C)=O)cc1` was tested, and the Potency was “inactive”.
For `Cc1ccc(C2=NC(=O)/C(=C/c3cc(O)c(O)c(Br)c3)S2)cc1`, the Potency was 7.36 µM (active).
For `O=C(c1cccc(F)c1)N1CCN(S(=O)(=O)c2ccccc2)CC1`, the Potency was “inactive”.
`COc1ccc(-n2c(SCC(=O)N3CCN(c4ccccc4)CC3)nc3c(c2=O)SCC3)cc1` was tested, and the Potency was “inactive”.
In the case of `CCOc1ccccc1N1C(=O)CC(Nc2ccc(N3CCOCC3)cc2)C1=O` (stereo not given), the Potency is reported as “inactive”.
In the case of `CC(C)(C)NC(=O)CSc1nc(O)cc(=O)n1-c1ccccc1F`, the Potency is reported as “inactive”.
In the case of `O=C(O)c1cc(N2N=C(C(F)(F)F)/C(=C/C=C/c3ccco3)C2=O)ccc1Cl`, the Potency is reported as 5.85 µM (active).
For `Cc1cc(N2CCC(C(=O)NC3CC3)CC2)nc(-c2ccccc2)n1`, the Potency was “inactive”.
`COc1ccc2nc(C)cc(SCC(=O)N/N=C/c3c(OC)ccc4ccccc34)c2c1` was tested, and the Potency was “inactive”.
In the case of `COc1ccc(/C=N/NC(=O)c2nn(-c3ccccc3)c(=O)c3c(N)scc23)cc1`, the Potency is reported as “inactive”.
For `O=C1CC(Nc2ccc(N3CCOCC3)cc2)C(=O)N1c1cccc(C(F)(F)F)c1` (stereo not given), the Potency was “inactive”.
For `O=C(O)CP(=O)(c1ccccc1)c1ccccc1`, the Potency was “inactive”.
With `CC(=O)N1c2c(cc(Br)cc2S(=O)(=O)NCc2cccnc2)CC1C` (stereo not given) the Potency was “inactive”.
In the case of `Cc1cc(-c2csc(NC(=O)c3ccc(=O)[nH]c3)n2)c(C)n1Cc1ccccc1`, the Potency is reported as “inactive”.
For `C=CC[C@H](CC(=O)N[C@H](CO)Cc1ccccc1)C(=O)N[C@H](COC(=O)[C@@H](CC=C)CC(=O)OC(C)(C)C)Cc1c[nH]c2ccccc12`, the Potency was “inactive”.
In the case of `Cc1ccc(SCC(=O)NCC(C)C)cc1`, the Potency is reported as “inactive”.

From PubChem BioAssay AID493168 (National Center for Advancing Translational Sciences (NCATS), 2011)
Note: nearly all actives have a fitted effect of over 55% in size.
Potency is the fitted concentration of half-maximal effect.
